Screening data as filed in PubChem.
IL-2 act: activates IL-2 in a cell-based reporter assay | IL-2 activation reporter assay, cell-based qHTS; stimulated with anti-CD3/CD4/CD28 beads; in transgenic mouse T cells | activation, % (series mostly up to about 46 µM) | hit rate 0.065% among 360,000; in the data active = activation above about 50%; inconclusive = mostly about 30% to 49%
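Unstimulated transgenic mouse T cells preincubated 60 min with compound, then stimulated with anti-CD3/anti-CD4-coated beads plus anti-CD28 for 18 h at 37 degrees C. IL-2 response read as EGFP and DsRed fluorescence by plate cytometry.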
Nrf2 block: blocks Nrf2 signaling. A549 ARE-Fluc reporter, luciferase luminescence, 18-24 h. hit rate 2.1% among 360,000. AID 504444. Potency, µM (top dose mostly 46 µM), hits mostly inhibitors; note: nearly all actives have a fitted effect of over 60% in size
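Nrf2 function is reported as luminescence of an ARE-controlled luciferase in A549 cells. Compounds were tested at several concentrations, and a CellTiter-Fluor read on the same wells flagged cytotoxicity.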
p53 reactivation: re-activators of mutant p53; H1299 p53-A138V BP100-luciferase reporter, luminescence, 24 h; Potency, µM (series often up to 92.2 µM), usual class: activators; hit rate 0.063% among 320,000; note: nearly all actives have a fitted effect of over 45% in size
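p53-null H1299 cells stably carrying temperature-sensitive p53-A138V and a BP100-luciferase reporter were pinned with compounds (4-point, 1:5 series) and held 24 hrs at 37 deg C. Luminescence was read 10 min after detection reagent.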
A549 viability: A549 cytotoxicity, counter-screen for Nrf2 inhibitors | A549 ARE-Fluc cells, CellTiter-Fluor viability, 18-24 h | Potency, µM (highest dose often 46 µM), usual class: inhibitors | hit rate 0.16% among 390,000 | AID 504648
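A549 ARE_Fluc cells in 5% FBS OPTI-MEM were exposed to compounds in concentration-response for 18-24 h at 37 deg C. Viability was read by CellTiter-Fluor fluorescence (Ex 405/Em 525) after 30 min, before the luciferase read.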
Nrf2 activator: activators of Nrf2 (ARE) signaling; AREc32 ARE-luciferase reporter (MCF7-derived line), luminescence, 24 h; Potency, µM (top dose mostly 46.1 µM), most hits filed as activators; hit rate 0.31% among 410,000; AID 624171; note: nearly all actives have a fitted effect of over 65% in size
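Cells of the AREc32 ARE-luciferase line are plated in OPTI-MEM containing 5% FBS and left overnight at 37 deg C. Compounds are pinned in, incubation continues 24 hr, and firefly luciferase signal is then measured.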
BRCA1 expr act: BRCA1 expression activation. Potency, µM (highest dose often 46.1 µM), hits mostly activators. hit rate 1.1% among 380,000. MCF7-BRCA1-FFLuc reporter, luminescence, 48 h; response scale: scaled: vehicle 0%, 10 µM genistein 100%. AID 624202; note: nearly all actives have a fitted effect of over 80% in size
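Cells: MCF7-BRCA1-FFLuc, 2000/well. Exposure: 48 h, 37 °C, 5% CO2. Read: luminescence, 15 min post-substrate. Controls: genistein 10 microM (maximal activation), DMSO (neutral).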
Numbers stand for hits; 0 = inactive; ? = inconclusive; - = no result given. Compounds with a hit are over-represented: about 3.2% of the library has one in this group of screens. Unless noted, calls come from the whole dose curve; as a rule, active = well fitted curve in the direction sought with a large enough effect; inconclusive = small, poorly fitted or top-dose-only effect, or another doubt; inactive = no such curve, though single readings can be large; an effect the other way counts as inactive or inconclusive.

SMILES	IL-2 act	Nrf2 block	p53 reactivation	A549 viability	Nrf2 activator	BRCA1 expr act
C=CCCN(C(C)C(=O)OC)S(=O)(=O)c1ccccc1Br (stereo unspecified)	-	0	-	0	-	-
CCC1(c2ccc(F)cc2)NC(=O)N(CC(=O)N2CCN(S(=O)(=O)c3ccc(Cl)cc3)CC2)C1=O (stereo unspecified)	0	0	0	0	0	0
O=c1cc(CN2CCN(c3ccccc3)CC2)nc2scc(-c3ccccc3)n12	0	15µM	0	0	0	0
CCN(CC)CCNC(=O)c1ccc2nc(CCc3ccccc3)oc2c1	-	-	-	0	0	0
CCOC(=O)N1CCc2c(sc3c2c(=O)n(CCc2ccccc2)c(=O)n3Cc2ccc(C)cc2C)C1	-	0	-	0	0	-
CC(C)(C)OC(=O)NCc1nnc(-c2nc3ccccc3[nH]2)o1	-	0	-	0	-	-
CCn1c(=O)c(C(=O)Nc2nc3ccccc3[nH]2)c(O)c2ccccc21	0	16µM	0	21µM	0	0
Cc1ccc([N+](=O)[O-])c(C(=O)N/N=C/c2cccs2)c1	0	9.2µM	0	0	0	0
COc1ccc(C(=O)NCC(c2ccc(N(C)C)cc2)N2CCCC2)c(OC)c1 (stereo unspecified)	-	-	-	0	0	-
c1ccc(-c2nc(NCc3ccco3)c3ccccc3n2)nc1	0	21µM	0	0	0	0
COC(=O)c1ccc2nc(-c3ccco3)c(Cc3cccc(F)c3)n2c1	0	-	-	-	11.2µM	0
NC(=O)c1cc(S(=O)(=O)Nc2ccc(OC(F)(F)F)cc2)cs1	0	18µM	?	0	0	0
O=C(CSCc1ccccc1)N1CCN(Cc2ccc3c(c2)OCO3)CC1	0	0	0	0	0	0
C/C(=C\C(=O)c1ccccc1)Nc1ccc2c(c1)OCO2	0	?	?	0	0	7.94µM
COc1ccc(-c2nnc3c4ccccc4c(C)nn23)cc1	0	?	?	0	4.5µM	0
CC(Sc1ncnc2sc(-c3ccccc3)cc12)C(N)=O (stereo unspecified)	0	0	0	0	0	10µM
Cc1ccc(OC(=O)c2ccc3nc(C)sc3c2)cc1	393.6	?	0	0	0	0
CCOc1ccc(S(=O)(=O)Nc2ccc3c(c2)n(C)c(=O)n3C)cc1	0	16µM	0	0	0	0
CC1CCN(S(=O)(=O)c2cc(C(=O)NCc3ccccc3)n(C)c2)CC1	-	-	-	0	0	0
Cc1ccccc1Nc1c(-c2ccccc2O)nc2sccn12	-	0	-	0	0	-
O=[N+]([O-])c1ccc(/C=N/Nc2ccccn2)cc1	0	0	0	0	0	1.4µM
COc1ccccc1Oc1nc2c(c(=O)n(C)c(=O)n2C)n1Cc1cccc(Br)c1	-	16µM	-	0	0	0
O=C(NCc1cccc(CNC(=O)C(=O)NCC2CCCO2)c1)C(=O)NCC1CCCO1 (stereo unspecified)	0	0	0	0	0	0
O=C(CNc1ccccc1)N/N=C/c1ccc([N+](=O)[O-])o1	0	18.4µM	0	?	0	0
CCC(Cn1nnc2ccccc2c1=O)NC(=O)Nc1ccccc1OC (stereo unspecified)	-	0	-	0	0	0
SMILES	IL-2 act	Nrf2 block	p53 reactivation	A549 viability	Nrf2 activator	BRCA1 expr act
CC(=O)N1c2ccccc2CC1C(=O)N1CCN(c2cccc(C)c2C)CC1 (stereo unspecified)	-	-	-	0	0	-
CCN(CC)C(=O)Cn1cc(SCC(=O)Nc2ccccc2C)c2ccccc21	-	0	-	0	0	-
C=C(C)CSc1nnc(-c2ccc(OC)cc2)n1N	0	?	?	0	0	?
CC(C)(C)S(=O)(=O)c1cnc(-c2ccc(Cl)cc2)nc1N	0	?	0	0	0	2.8µM
Cc1cccc(NC(=S)N/N=C/c2ccc([N+](=O)[O-])s2)c1	0	11µM	0	?	0	0
O=S(=O)(NCC1CN(S(=O)(=O)c2c(F)cccc2F)C1)c1ccc2c(c1)OCCO2	0	12µM	0	0	0	0
